Bioassay records from PubChem BioAssay.
A selection: hits, their analogues and other compounds. The true share with any hit is near 5.5%.
Gal4-VP16 FLuc – VP16 counterscreen qHTS for inhibitors of ROR gamma transcriptional activity. Drosophila S2 Gal4-VP16 UAS-luciferase, luminescence, 20 h. Potency, µM (doses to about 53.6 µM), for the others: at the top dose activity, negative = inhibition, hits mostly inhibitors. 310,000 compounds, 3.5% hits;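 further: Gal4-VP16 expression switched on by copper sulfate through the metallothionein promoter; on the % scale 0 is the no-effect control and ±100 the full control effect; nearly all actives have a fitted effect of over 50% in size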
uPA generation – qHTS for Inhibitors of Cell Surface uPA Generation; AID 540303, 2011; 330,000 compounds, 0.31% hits; cell surface uPA generation assay, qHTS; Potency, µM (series often up to 38.3 µM), for inactives: at the highest dose activity change, negative = inhibition, hits mostly inhibitors; active means well fitted inhibition curve with a large enough effect; inconclusive means small, poorly fitted or top-dose-only effect; inactive means no such curve, though single readings can be large or run the other way; tested in mouse RAW 264.7 cells; further: on the % scale 0 is the no-effect control and ±100 the full control effect; nearly all actives have a fitted effect of over 55% in size
RORg inh – qHTS for inhibitors of ROR gamma transcriptional activity; AID 2551, 2010; 310,000 compounds, 5.4% hits; Potency, µM (titrated, usually from 53.6 µM), for the others: top-dose activity change, negative = inhibition, actives largely listed as inhibitors; Drosophila S2 Gal4-RORgamma UAS-luciferase reporter, 20 h; Nuclear receptor ROR-gamma (Mus musculus), P51450; further: on the % scale 0 is the no-effect control and ±100 the full control effect; nearly all actives have a fitted effect of over 60% in size
Target sequence (P51450 whole entry, looked up, the tested form may be a part): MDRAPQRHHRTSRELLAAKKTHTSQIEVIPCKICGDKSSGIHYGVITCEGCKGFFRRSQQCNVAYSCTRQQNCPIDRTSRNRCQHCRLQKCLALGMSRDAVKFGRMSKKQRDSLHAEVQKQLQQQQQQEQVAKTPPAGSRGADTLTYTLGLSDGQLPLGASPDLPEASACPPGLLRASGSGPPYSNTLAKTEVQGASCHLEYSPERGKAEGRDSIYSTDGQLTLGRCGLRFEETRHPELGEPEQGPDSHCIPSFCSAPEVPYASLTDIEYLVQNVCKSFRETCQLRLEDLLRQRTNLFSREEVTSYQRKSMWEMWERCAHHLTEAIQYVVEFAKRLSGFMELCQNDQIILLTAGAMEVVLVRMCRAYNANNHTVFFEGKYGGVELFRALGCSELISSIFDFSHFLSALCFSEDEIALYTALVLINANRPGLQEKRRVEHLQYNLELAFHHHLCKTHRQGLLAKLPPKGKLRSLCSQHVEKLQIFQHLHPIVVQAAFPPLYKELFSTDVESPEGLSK
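Luminescence from a UAS-regulated Photinus luciferase reporter in stably transfected Drosophila Schneider cells is measured; decreased signal marks ROR gamma inhibition. Fusion expression is induced by 700 uM copper sulfate for 20 hr.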
a7 integrin act – qHTS for Activators of Integrin-Mediated Alleviation for Muscular Dystrophy | alpha7betagal myoblasts, beta-gal FDG fluorescence, 48 h | Potency, µM (doses to about 38.3 µM), inactives show top-dose activation, most hits filed as activators | 350,000 compounds, 0.064% hits;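 further: 100% = response of the positive control SU9516; nearly all actives have a fitted effect of over 60% in size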
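alpha7betagal+/- myoblasts (passage 13, 250/well) treated 48 h at 37C with compounds at 1:260 dilution of DMSO stock. Lysed, then beta-galactosidase activity read as FDG fluorescence (ex 480/em 540) after 30 min, with pre-read for autofluorescence.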
Chronic BCR inh – qHTS Assay to Find Inhibitors of Chronic Active B-Cell Receptor Signaling. ABC-DLBCL IkBa-CBG/CBR reporter, luminescence ratio, 4 h. Potency, µM (titrated, usually from 46.1 µM), without a hit: at the highest dose activity change, negative = inhibition, actives largely listed as inhibitors. 340,000 compounds, 0.05% hits. AID 493014, 2011; active means well fitted inhibition curve with a large enough effect in the signal ratio, with a control signal flat, not every such curve was filed as active; inconclusive means small, poorly fitted or top-dose-only effect, or effect the other way, or a change in a side signal; the % refers to the signal ratio;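 further: plate controls were basal doxycycline-induced cells for no effect and cells given 10 µM MG132 for full effect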
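TMD8 human ABC-DLBCL cells with doxycycline-inducible IκBα–green luciferase fusion and unfused red luciferase, in 0.5% FBS medium; compounds up to 46 uM, 4 h at 37C. Green/red luminescence ratio, filter-overlap corrected, fitted to concentration-response curves.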
Mito fusion act – qHTS Assay for Small Molecule Inhibitors of Mitochondrial Division or Activators of Mitochondrial Fusion | Potency, µM (series often up to 46.1 µM), without a hit: top-dose growth rescue (activation), actives largely listed as activators | AID 485298, 2010 | S. cerevisiae fusion-defective mutant growth rescue, CellTiterGlo 48 h | 320,000 compounds, 0.23% hits; further: % of control where 0% means no effect; nearly all actives have a fitted effect of over 45% in size
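Temperature-sensitive fusion-defective S. cerevisiae (e.g. fzo1-1, mgm1-5) were grown with compound in YPEG medium (3% ethanol, 3% glycerol) for 48 hours at 37C. Growth rescue was measured as viability by CellTiterGlo luminescence after 10 minutes at ambient.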
The depositor's hits bear a star; u = inconclusive; x = no result shown; [ ] = remark or other dose. Unless noted, the call rests on the fitted dose curve; in most records, active means well fitted curve in the direction sought with a large enough effect; inconclusive means small, poorly fitted or top-dose-only effect, or another doubt; inactive means no such curve, though single readings can be large; an effect the other way counts as inactive or inconclusive. Potency means the concentration at half of the fitted maximal effect.

SMILES	Gal4-VP16 FLuc	uPA generation	RORg inh	a7 integrin act	Chronic BCR inh	Mito fusion act
CC/C=C\C/C=C\C/C=C\C/C=C\C/C=C\CCC(=O)O[C@H](COCCCCCCCCCCCCCCCC)COP(=O)([O-])OCC[N+](C)(C)C	2.0%	x	29.6%	x	x	x
CCCCn1c(/C=N/Nc2nc3ccccc3[nH]2)nc2ccccc21	1.58µM*	-3.1%	1.78µM*	-21.9%	-11.0%	2.7%
C=CC[C@H]1C=C[C@@H](C(C(=O)OC)C(=O)OC)CN1C(C)=O	x	0.9%	x	-6.9%	x	x
Cc1ccc(Cl)cc1NC(=O)C1C2CCC(O2)C1C(=O)O (stereo not given)	-7.8%	u	4.2%	4.6%	u	2.9%
FC(F)(F)c1cnc2c(c1)[nH]c(=S)n2-c1ccc(Cl)cc1	u	-27.0%	7.94µM*	u	11.5%	-36.9%
O=C(CSc1nc2ccc(N3CCOCC3)cc2c(=O)n1CCc1ccccc1)NCC1CCCO1 (stereo not given)	12.6µM*	5.0%	5.62µM*	17.3%	u	-4.3%
CCCCCCCCCCCC(=O)OCC(O)CO (stereo not given)	-1.1%	x	8.1%[10 µM]	x	x	x
CC[C@H](C)[C@H](NC(=O)CNC(=O)[C@H](CC(C)C)NC(=O)[C@H](CC(C)C)NC(=O)[C@H](CCC(N)=O)NC(=O)[C@H](CCC(N)=O)NC(=O)[C@H](CC(=O)O)NC(=O)[C@H](CCCCN)NC(=O)[C@H](CC(C)C)NC(=O)[C@H](Cc1ccc(O)cc1)NC(=O)[C@H](CCCNC(=N)N)NC(=O)[C@H](CCC(=O)O)NC(=O)[C@@H](NC(=O)[C@H](C)NC(=O)[C@H](CC(C)C)NC(=O)[C@@H](NC(=O)[C@@H](N)CCCNC(=N)N)[C@@H](C)CC)C(C)C)C(=O)N[C@@H](Cc1c[nH]c2ccccc12)C(=O)NCC(=O)N[C@@H](CS)C(=O)N[C@@H](CO)C(=O)O	3.3%	x	1.7%	x	x	x
COc1ccc(NC(=O)CC(C)CC(=O)NCc2ccccc2)c(OC)c1 (stereo not given)	0.6%	33.2%	-13.1%	u	3.8%	1.2%
C/C(=N\NC(=O)c1cccs1)c1c(O)cc(C)oc1=O	5.01µM*	-15.0%	4.47µM*	27.6%	u	-0.4%
Cc1cccc(NC(=S)Nc2cccc(C(F)(F)F)c2)n1	u	10.6%	1µM*	21.4%	u	-3.1%
c1ccc(-c2cnc(-c3ccccc3)nn2)cc1	x	u	x	3.6%	x	x
O=C(Cc1csc(Nc2nc(=S)[nH]c3ccccc23)n1)NCCCN1CCN(c2ccccc2F)CC1	10µM*	-1.6%	2µM*	-30.3%	u	5.6%
CCCN1C(=O)S/C(=C\c2ccc(N3CCOCC3)o2)C1=O	4.47µM*	-17.7%	5.62µM*	-72.6%	-16.7%	-1.5%
CCOc1ccc(C(=O)Nc2ccc(N3CCN(C(C)=O)CC3)cc2)cc1[N+](=O)[O-]	-0.3%	8.3%	11.7%	4.9%	0.2%	-15.8%
Cc1ccc(NC(=O)c2sc3ncnc(N4CCN(c5ccccn5)CC4)c3c2C)c(C)c1	25.3%	9.3%	4.1%	-33.0%	u	12.6µM*
COc1cccc(OC)c1NC(=O)Cn1nc(C)c2ccccc2c1=O	-9.1%	3.5%	-4.3%	6.4%	0.0%	-2.6%
CC(/C=N/n1c(-c2cc(C)[nH]n2)n[nH]c1=S)=C\c1ccccc1	u	2.7%	8.91µM*	-13.8%	2.5%	1.1%
O=C(N/N=C/c1ccc2nccnc2c1)c1ccccc1O	u	x	6.31µM*	x	u	-3.5%
COc1cc2ccccc2cc1C(=O)N1CC(C)CC(C)C1 (stereo not given)	-19.3%	9.4%	-3.2%	-28.5%	-0.5%	0.5%
CC(=O)NC(=S)Nc1cccc([N+](=O)[O-])c1	16.3%	1.3%	u	-11.6%	-3.6%	-2.8%
O=C(NC(=S)NCc1ccccc1)c1ccc(Br)cc1	x	-1.1%	x	2.1%	x	x
Clc1ccc(C[n+]2cc(-c3ccccc3)n3c2CCCCC3)c(Cl)c1	12.6µM*	u	u	-55.4%	u	4.3%
CCc1nc(N2CCC(C)CC2)c2oc3ccccc3c2n1	u	x	11.2µM*	-35.9%	4.5%	u
CC1OC(O[C@H]2CC[C@]3(C)C4C=C[C@]56OC[C@@]7(CC[C@@H](C)[C@H](C)C75)[C@H](O)C[C@@]6(C)[C@]4(C)CC[C@H]3C2(C)C)C(OC2OC(CO)C(O)C(O)C2OC2OCC(O)C(O)C2O)C(O)C1O (stereo not given in full)	-20.9%	x	1.78µM*	x	u	25.5%
SMILES	Gal4-VP16 FLuc	uPA generation	RORg inh	a7 integrin act	Chronic BCR inh	Mito fusion act
CCS(=O)(=O)N1CCCC(C(=O)NCCOC)C1 (stereo not given)	x	x	x	x	0.6%	x
CCCOc1cccc(C(=O)NC(=S)Nc2ccc(N3CCN(C)CC3)cc2)c1	-8.1%[10 µM]	0.7%	-16.4%	9.8%	-2.3%	1.5%
COc1ccccc1N1CCN(S(=O)(=O)CCNC(=O)Cc2ccc(F)cc2)CC1	x	7.08µM*	x	-17.8%	0.0%	2.4%
Cc1nc(N)ncc1CCC1OCCO1	x	x	x	9.0%	x	x
C=CCn1c(COc2ccc(Cl)cc2)nnc1SCC(=O)NCC(=O)OCC	u	0.1%	11.2µM*	0.0%	4.5%	-7.9%
O=C(O)CCS(=O)(=O)c1nc(-c2cccs2)cc(C(F)(F)F)n1	u	x	u	3.9%[7.66 µM]	13.3%	-6.9%
COc1ccccc1/C=N/NC(=O)c1ccccc1NS(=O)(=O)c1ccc(C)cc1	u	-1.9%	12.6µM*	-14.3%	4.4%	-2.0%
CC(C)(C)OC(=O)N1C=CCC1CN1C(=O)COCC1=O (stereo not given)	-4.5%	x	15.0%	x	x	x
COc1ccc(Nc2nc(-c3sc(C)nc3C)cs2)c(OC)c1	-20.3%	4.47µM*	-5.4%	-12.1%	u	-3.6%
Cc1ccc(N2C(=O)C3C4C=CC(CNC(=S)Nc5ccc(Cl)cc5)(O4)C3C2=O)cc1 (stereo not given)	3.16µM*	-4.4%	7.08µM*	-26.9%	u	4.6%
CCCCc1ccc(NC(=S)N2CCCC(C)C2)cc1 (stereo not given)	u	3.7%	5.01µM*	-60.7%	-3.4%	-0.3%
CC1CCCN(S(=O)(=O)c2ccc(C(=O)Nc3nnc(-c4ccccn4)o3)cc2)C1 (stereo not given)	-2.1%	u	1.78µM*	-15.0%	5.1%	9.6%
COCCn1c(=O)c(C)nc2cnc(Oc3cccc(Cl)c3)nc21	5.8%	x	3.6%	x	x	x
CN1CCN(C2=Cc3ccccc3Sc3cc(F)c(Cl)cc32)CC1	u	2.2%	u	-61.1%	-14.2%	-23.7%
